Experimental findings from PubChem BioAssay AID1159506 (National Center for Advancing Translational Sciences (NCATS), 2015) are described below.

In all, about 59,000 sequences were measured (the read-out: median about -0.00055, lowest 2% from about -2 on). Shown is part of a subset that was picked to be rich in the lowest values.

The test in a line: Identification of proteins required for the processing of the EWS-FLI1 nascent transcript.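 Also: robust z of luciferase light less the median z of siRNAs with the same seed.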 To be noted: TC32 Ewing sarcoma NR0B1-luc vs CMV-luc (EWS-FLI1 target promoter against control promoter), 48 h; screened at 20 nM (by protocol). In a few lines: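 Three siRNAs per gene, each in a separate well at 20 nM, were transfected into TC32 cells bearing either reporter construct. Luminescence was measured two days on, and per-gene comparison relied on seed-corrected Z values.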
In turn, UUUUCGCUACUUGAGUUGC against SLC35F5 had a seed-corrected z-score of -1.12.
For UCAUAGUUUAGUUCUCGAG against BBS9, the seed-corrected z-score came out at 0.745.
Turning to UUCAUAAAGAGGAGGUACC against CLUH, the seed-corrected z-score was 0.239.
In the case of AAGGUGUUCACGUAGGCUG against CLN3, the seed-corrected z-score is -2.78.
The sequence AAAGAUUGAGGUGGUAUGC against YTHDF3 showed a seed-corrected z-score of -2.48.
Sequence UAAGGUGUGAACUAUAAGG against ZNF267 yielded a seed-corrected z-score of -0.0939.
Next, UAAUGUAGAACAUUUUGAC against LECT2: 0.659.
For UGAGGAACCAGUUCCAAGG against TMEM60, the seed-corrected z-score is -0.737.
In the case of UUCGAUAGAAUUUGAAAGC against SUGP2 it was -2.02; in that of UCAAAUACUGGUCGAAUUC against SOX7, 0.0233; in that of UCGUACUUUAAAGAUGUCC against CR1, -0.43.
Take UUGUAUUCAUCCUUGAAGC against CCDC89: the seed-corrected z-score was -2.42.
Turning to UUCGUGAAAGGAUCUGCUG against FRMD4B, the seed-corrected z-score is -0.649.
In the case of UUCAAUUCCAGCAACAUAA against CLDND1 it was -0.35.
As for UGUACAAGAAGUCAUAAGC against DSE, the seed-corrected z-score is -0.289.
Next, UUCUUUAUCCUUAGUCCUC against NFATC2IP: -3.11.
In the case of UGACGGAUCAGUCUUAGCC against ATP5O it was -0.31.
UGUGAAAGAGGCGAAAUGC against ELAC1 had a seed-corrected z-score of 0.216.
In the case of UUUCGUGUUGCCGUAUUUC against GEMIN5, the seed-corrected z-score was 0.131.
As for UCCUGUUCCUUGAUAUUGU against GZMH, the seed-corrected z-score was -0.564.
As for UUAGCUGCAAUUGCCUUCU against ZWINT, the seed-corrected z-score was -2.63.
Next, UUGCAAUGCAUGGUGCACC against FAM136A: -1.35; UUCUCGUUGAUCUUUUUGG against CPXCR1: -0.131.
AAAUAUAUAGGGCAUCCAG against PLEKHM1P1 came in with a seed-corrected z-score of 0.174.
On to UACUCGCUCACCACAAAGG against SRSF4, for which the seed-corrected z-score is -0.234.
Consider AACUUUUCACUGGUGACCC against C7orf55, for which the seed-corrected z-score turned out to be -0.00837.
Sequence AAUGUGGUUGAGCUGAUCC against MAPK3 had a seed-corrected z-score of -2.13.
As for UUACUUAGUCUUGUGGUGG against HIST1H2AJ, the seed-corrected z-score was 0.917.
Next, UCUGUGUAGCUCGGACACC against OR7E24: -0.966; UUCGGGAAAGUAGUCAUGA against NSFL1C: 0.0545; UUCUAGAUAAUAACUCUCC against CCDC47: 0.297.
In the case of AGUUAUAUCAGUCGUGAUC against FERMT2 it was 0.187; in that of AAAACUACCGUUUGUGCAU against RPS27, 0.994; in that of UCAUUAGUAAUAUCGUCGG against HSP90AA1, -0.64.
In the case of UUGGGUGCAAGAAUGUCCA against CHTF18 it was -2.47.
Take UCUGGGAAAACAUGGUUGU against DUBR: the seed-corrected z-score is -1.17.
UAACUUAGAAUUCCAUUUU against DMRTA2 showed a seed-corrected z-score of 0.067.
Take AAUCUCUCGGUUUCGAUUC against HYKK: the seed-corrected z-score was 1.15.
Consider UUCUGGUUUGUUUUCAGGC against BAG3, for which the seed-corrected z-score was -2.98.
The sequence UUUCGUCAACAGUUCAAUC against USP34 had a seed-corrected z-score of -0.287.
Sequence UUCACGGUCACAUUGCGCG against MAG showed a seed-corrected z-score of -0.22.
As to UGCUGCUUCCCUAAGAUCC against ATG4A, the seed-corrected z-score is 0.243.
UCUAUGUUGACAACCUCUC against DSPP displayed a seed-corrected z-score of 2.05.
In the case of UGUGGUUGAAGAGGCUUGU against TMEM39B it was -2.3; in that of AAUCCUCUUAUGAAUAACG against ZNF331, -0.158.
Turning to UGUUGUACAACGAUAGCCU against RELL1, the seed-corrected z-score was -0.595.
Sequence UAGGCAAACAUGCACCUGG against POLG displayed a seed-corrected z-score of -0.765.
On to UUUGUUCUGGAUGCCCUGC against WARSP1, for which the seed-corrected z-score stood at 0.407.
The sequence AUUGAGGUAGGAGCCGUCG against FGFRL1 yielded a seed-corrected z-score of -2.32.
The sequence UAAAUGGCCGUGAUCAAUC against PRDM16 displayed a seed-corrected z-score of -0.168.
With AGCGUAGUCAGUGUAGACC against DNAH2, the seed-corrected z-score was determined as 0.323.
Next, UAAGGUUGGUGACUGGAGA against MUC6: -0.303; UCCAGAAGCUGGAUGGUCC against GALE: -0.197; UCGUUUUUGACUACCAGGG against PHKB: 0.853.
Next, UCCCAUUGAAAGCAUAUCC against TSHR: -1.47; UACAUAGCAAACAUGACCG against ATL2: -0.859.
The sequence UGAUAGAUGAAUAUCAUCC against KIAA0232 registered a seed-corrected z-score of -0.728.
AAAUGUCUUAGGGAUUGGG against ITPRIPL1 yielded a seed-corrected z-score of -2.1.
UAUCUUCUCACUAACACUC against PEX12 came in with a seed-corrected z-score of 0.599.
The sequence UUUGGUAAACUUCUGACUC against AFP had a seed-corrected z-score of 0.408.
In the case of UCUAGAGUUAGGGUAUCUG against ARMC5 it was 0.117; in that of UCCUUGACGACAACUUUCC against LOC642677, -1.2; in that of UUGCUUUCGAGACCAGCUC against C11orf16, -2.33.
The sequence AAAUAGGCAAGGAAUCUUG against LARP1BP1 returned a seed-corrected z-score of -1.48.
In the case of UCCAGUUUUCGGAUCUUCC against MRPL40 it was -2.5; in that of AAAGACUCCAUAUAGACGG against ROR1, -0.522; in that of UUUCGGUUCCUUGAAACCA against DBNL, -0.0899.
The sequence UUGUCCUUCAGGAACACCG against EPB41L1 displayed a seed-corrected z-score of 0.385.
Take AUACGAUAAAUAGCAGCUG against OR2D2: the seed-corrected z-score worked out at -0.266.
On to AAAUAUAUCUCUUGGAUCU against LRRC75A-AS1, for which the seed-corrected z-score stood at 0.788.
With UCAUCAUCAAAGGCGAUGG against GDNF, the seed-corrected z-score was -2.86.
In turn, UUUCUGUUCUUACAGGUGG against SRSF5 had a seed-corrected z-score of -1.33.
In the case of UGCCGUCUUACUCUUUGCG against C19orf53, the seed-corrected z-score is -0.415.
UUUGCUAUAAUCCACCUCC against IK showed a seed-corrected z-score of -3.11.
Regarding UACCUCUUAAUAAGAUCUG against ATP8A2, the seed-corrected z-score was 0.0625.
Take UAAGCAACAGGAGCUCAGU against KRT6B: the seed-corrected z-score turned out to be 0.507.
For the sequence AAUAUAACGACUAAUGUCC against CTNNBIP1, the seed-corrected z-score was 0.971.
Next, AUCUGUCCAAGACAUUUGC against CHRNA7: -1.18; UUUAAGCAACCGUCGUUGG against RPS23P8: -9.97; UUCUAGAUUAUUAUAGGAC against LRFN5: -0.0413.
On to UCAUGAAUUGUGGCAGGCA against LINC00598, for which the seed-corrected z-score was 0.856.
In the case of UUCGAUGAAAUGAUUUUCC against ZNF418 it was 0.719; in that of UCUCUUUAUGCAGCUGACA against LTF, -2.1.
UCUGGUUCCAGGUUGCUUA against SFXN3 returned a seed-corrected z-score of -2.37.
The sequence AAUGUUGUAGUUGAUUAGC against CCDC178 yielded a seed-corrected z-score of -0.836.
With UCUCGAUUUAGCUUAGGCC against SKP2, the seed-corrected z-score is -0.249.
UUCUCUAUCUCAUGAAUCC against RAB19 had a seed-corrected z-score of 0.0141.
Next, AUGGUGAUCAUGGGACUGC against BEST1: -3.4; AAGGAUAUGAAGGUAAUUC against ZNF518A: -0.0667.
As for AAAACUUGCACCUUCGUGU against ARMC10, the seed-corrected z-score was -0.114.
Next, UUAGAAUCGACCGGCAUUC against KIT: 0.106.
UUCCUCAAAACUGCAGACU against LOC729451: the seed-corrected z-score was -0.00746.
UCUCGUUCGGUAAUCUUCC against PPP2R2C: the seed-corrected z-score came out at -0.613.
Take UUUGUCUUUUGCAUCUUUC against SFPQ: the seed-corrected z-score was -2.66.
Take AUCUUUAGAACAUCGGUGG against SLC25A14: the seed-corrected z-score amounted to -0.984.
In turn, UACCUUAACCAUCCGAUGC against WDR6 had a seed-corrected z-score of 0.132.
In turn, ACACUGUAAAGCUCGGUGC against LARP1 returned a seed-corrected z-score of 0.106.
UUUGGUAACCUCUAGGUGC against RUFY2: the seed-corrected z-score amounted to 0.0818.
As to UUUCGGUAGUAGGAUUUCC against RBAK, the seed-corrected z-score was 0.44.
In the case of UCCGUUCAUAGUCUUCUCC against CSPP1 it was -2.12; in that of UUUUCAUAGAGGAUGAUCU against CRYBB2, 1.03.
UGCGCUUACGCUUCUUACC against HIST1H2BB: the seed-corrected z-score was -0.822.
Sequence ACAGUGGUGAGUUAUCUCA against CDC42 registered a seed-corrected z-score of -2.8.
Next, AUCAAUUUGUCCUCCAUCC against RNPS1P1: -0.331; UCUGAAACAAUCCUCACUC against LINC00598: -0.139; UGGAUUGUCAACACCAAUG against CCT2: -0.17.
In turn, UUCUGGAUUCUGGGCAUCG against IFI6 registered a seed-corrected z-score of -0.197.
For the sequence AUCCUUGUACAUGCAGUCC against ELL, the seed-corrected z-score was -2.16.
The sequence UUUUUGGUCACCGGUUGCC against GRK5 displayed a seed-corrected z-score of -0.48.
Sequence UUCAUGGUAGGAAAGGUCU against DXO yielded a seed-corrected z-score of 1.33.
Regarding AAGUUUUCCAACGUACUCU against IL4, the seed-corrected z-score was 0.239.
In the case of UUUGUGACCAGCAAUCUGC against PLA2G2F, the seed-corrected z-score is -0.775.
UAGCCCUCACCAUAGAUGC against SYNGR2 came in with a seed-corrected z-score of 0.181.
UUGCUGAACAGAUCAGUCC against ELF5 displayed a seed-corrected z-score of -0.256.
Next, UACAUUGUGAGAUCCCUGG against C17orf78: -2.15.
In the case of UUCGUUAUCUAUUUCCACC against CASC5, the seed-corrected z-score was -1.38.
For the sequence UCCUUUGAUAGCCUCUUCG against ELAVL3, the seed-corrected z-score was -0.214.
Take UGAUCUACCUGCUUGUGCC against USP17L9P: the seed-corrected z-score was -0.147.
The sequence AUAUCAAUUGUUAUCUUGC against ANKRD30A registered a seed-corrected z-score of 0.895.
In the case of UUAAUUCUAUUCGAUCAUC against MNS1 it was 0.033.
In turn, UUUAGAGGCAGGGAGAAGC against MT1XP1 registered a seed-corrected z-score of -2.16.
As to AUAGGGAGCACUUGGGAGC against C20orf24, the seed-corrected z-score came to -1.49.
In the case of AACGUGUAGAUCUUCAUGA against UBXN6 it was -1.15; in that of UUGAUUUCCACGUUGCAUC against SLC10A2, -2.5.
In the case of UAAUGUCCCAAUCGUAUUG against UXS1 it was 0.872.
UCCCGAAUAACCAUUGAGC against RFX3: the seed-corrected z-score was -0.206.
AAUCUUCUUGUCCUGACUC against PHPT1 returned a seed-corrected z-score of -0.987.
In the case of UGACCUGUAGCGUUGCAGC against EFCC1 it was -0.581; in that of UUGGUUCCAUUGUAGGUCU against TSPAN3, -0.422; in that of UUCACGACGAUGAUUCCCU against DYNLRB1, -0.1.
UUUCAUUGAAGCGGAAGCG against CRYGD: the seed-corrected z-score was found to be 0.834.
Take UCACGAAGAGUUGCAACUG against ALB: the seed-corrected z-score was -3.99.
As to UCACGAACUGGACUUUACC against GRM7, the seed-corrected z-score came out at -0.806.
